Screening data deposited in PubChem BioAssay by National Center for Advancing Translational Sciences (NCATS).
ELG1 DNA repair: ELG1-dependent DNA repair inhibition. HEK293T ELG1-luciferase reporter, luminescence, 16 h; DNA damage induced by 5-fluorouridine. Potency, µM (series often up to 46.1 µM), inactives show at the top dose activity change, negative = inhibition, actives largely listed as inhibitors. 2.3% of 330,000 active; also: nearly all actives have a fitted effect of over 55% in size
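HEK293T cells expressing luciferase-tagged ELG1 (2,000/well) received 5-Fluorouridine plus compound or DMSO for 16 hr at 37 °C. Luciferase was read by ONE-Glo luminescence after 30 min at room temperature.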
RORg inh: ROR gamma (mouse) transcription inhibition | Drosophila S2 Gal4-RORgamma UAS-luciferase reporter, 20 h | P51450 | 5.4% of 310,000 active | Potency, µM (top dose mostly 53.6 µM), without a hit: top-dose activity change, negative = inhibition, usual class: inhibitors; also: nearly all actives have a fitted effect of over 60% in size
Target sequence (P51450 whole entry, looked up, the tested form may be a part): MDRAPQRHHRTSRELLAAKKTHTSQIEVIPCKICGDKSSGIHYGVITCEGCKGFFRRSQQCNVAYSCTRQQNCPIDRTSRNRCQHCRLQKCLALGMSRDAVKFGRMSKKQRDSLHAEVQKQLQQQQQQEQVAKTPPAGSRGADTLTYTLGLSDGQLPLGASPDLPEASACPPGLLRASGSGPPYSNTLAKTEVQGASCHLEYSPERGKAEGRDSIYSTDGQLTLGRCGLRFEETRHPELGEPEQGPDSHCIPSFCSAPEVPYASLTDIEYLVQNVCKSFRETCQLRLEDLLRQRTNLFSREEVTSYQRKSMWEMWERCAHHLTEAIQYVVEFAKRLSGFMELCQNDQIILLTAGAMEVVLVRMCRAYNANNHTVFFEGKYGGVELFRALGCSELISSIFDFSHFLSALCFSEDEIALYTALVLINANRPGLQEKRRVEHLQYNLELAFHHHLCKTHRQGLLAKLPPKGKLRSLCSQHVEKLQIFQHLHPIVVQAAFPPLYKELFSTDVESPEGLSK
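Using a luciferase readout, inhibitors were identified by reduced reporter activity in Drosophila cells coexpressing a copper-inducible Gal4–ROR gamma fusion and UAS-driven Photinus luciferase, incubated 20 hr after 700 uM copper sulfate.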
TDP1 cell noCPT: qHTS for Inhibitors of human tyrosyl-DNA phosphodiesterase 1 (TDP1): qHTS in cells in absence of CPT; AID 686978, 2013; DT40 Tdp1-/- hTDP1 cells, no CPT, ATP luminescence, 48 h; 15% of 420,000 active; Potency, µM (doses to about 46.2 µM), inactives show at the highest dose activity change, negative = growth inhibition, usual class: inhibitors; also: nearly all actives have a fitted effect of over 55% in size
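Chicken DT40 Tdp1-/- cells stably complemented with human TDP1 were seeded at 400 cells/well with DMSO in place of 20 nM camptothecin. After compound pinning, cells grew at least 48 hr at 37 °C; viability read by CellTiter-Glo luminescence.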
12-LOX inh: ALOX12 (human) lipoxygenase inhibition; AID 1671190; 1.1% of 580,000 active; purified 12hLO, xylenol orange hydroperoxide absorbance; Potency, µM (titrated, usually from 108 µM), for inactives: at the top dose activity change, negative = inhibition, usual class: inhibitors; P18054
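Hydroperoxide product was detected by ferrous iron/xylenol orange as the 573 to 405 nm absorbance ratio. Arachidonic acid at 40 uM (final) was turned over for 30 min at room temperature by 150 nM human 12hLO, pH 7.0 Hepes buffer, after 15 min compound preincubation.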
DT40 TDP1 CPT: DT40-hTDP1 cell growth loss with CPT. chicken DT40 Tdp1-/-;hTDP1 cells + 20 nM CPT, ATP luminescence, 48 h. Potency, µM (highest dose often 46.2 µM), without a hit: at the highest dose activity change, negative = growth inhibition, most hits filed as inhibitors. AID 686979. 12% of 420,000 active; also: nearly all actives have a fitted effect of over 55% in size
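Chicken DT40 Tdp1-/- cells stably complemented with human TDP1 were seeded at 400 cells/well in medium containing 20 nM camptothecin, exposed to pin-transferred compounds, and grown at 37 °C for at least 48 hr. Viability was read as ATP luminescence.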
VP16 counter: counter-screen for ROR gamma inhibitors: Gal4-VP16 reporter | Drosophila S2 Gal4-VP16 UAS-luciferase, luminescence, 20 h | Potency, µM (titrated, usually from 53.6 µM), inactives show at the highest dose activity, negative = inhibition, actives largely listed as inhibitors | 3.5% of 310,000 active;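 also: Gal4-VP16 expression switched on by copper sulfate through the metallothionein promoter; nearly all actives have a fitted effect of over 50% in size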
* hit, by the source's call; u = inconclusive; x = no result shown; ! = a repeat was not active; [ ] = dose if it differs, or a comment. A selection: hits, their analogues and other compounds. The true share with any hit is near 15%. Calls follow the shape of the dose curve; as a rule, active = well fitted curve in the direction sought with a large enough effect; inconclusive = small, poorly fitted or top-dose-only effect, or another doubt; inactive = no such curve, though single readings can be large; an effect the other way counts as inactive or inconclusive. % is scaled to controls: 0 for no effect and ±100 for the full control effect; potency is read from the fitted curve at half-maximal effect.

SMILES	ELG1 DNA repair	RORg inh	TDP1 cell noCPT	12-LOX inh	DT40 TDP1 CPT	VP16 counter
COc1ccccc1N1CCN(C(=O)Cn2nnc(-c3ccncc3)n2)CC1	-7%	8%	-11%	5%	-13%	-8%
CN1CCC2(Cc3ccccc3CN([S+](C)(=O)[O-])C2)C1 (stereo not drawn)	x	x	x	6%[12.5 µM]	x	x
COc1cccc(C(=O)OC(C)C(=O)C23CC4CC(CC(C4)C2)C3)c1OC (stereo not drawn)	x	x	x	-1%	x	x
Cc1ccc(C(=O)NNc2ncnc3c2cnn3C)cc1	19%	-42%	-6%	0%	4%	-2%
CCOc1ccc2[nH]c(C(=O)N/N=C/c3ccc(OC)cc3)cc2c1	u	-17%	0.58µM*	0%	0.58µM*	-1%
COc1ccc(C(C[N+](=O)[O-])c2c(C)[nH]c3ccccc23)cc1OC (stereo not drawn)	0%	-27%	u	-13%	u	6%
COc1ccc(C(=O)NCCn2cc(SCC(=O)NCc3ccco3)c3ccccc32)cc1	u	10µM*	5.8µM*	-10%	7.3µM*	-23%
COc1cccc(CN2CC[C@H]3COC(=O)N3c3cc(C)ccc3C2)c1	x	x	x	1%[176 µM]	x	x
S=C1NCN(Cc2ccco2)CN1c1ccccc1	-5%	u	9%	0%	5%	-5%
CCCCC(CC)C/C=C1\CC(C(=O)OCC)Oc2ccccc21 (stereo not drawn) (tested in a mixture with another compound)	x	1.6µM*	x	x	x	29%
S=C(N/N=C/c1ccccc1Cl)Nc1cccc(Cl)c1Cl	-3%	0.4µM*	10µM*	88%	u	11µM*
COc1ccc(CN(Cc2cccn2C)S(=O)(=O)c2ccc(F)cc2)cc1	u	-8%	u	0%	-5%	-3%
COc1cccc2cc(C(=O)/C=C/c3ccc(C#N)cc3)oc12	x	x	x	54%	x	x
CS(=O)(=O)Nc1ccc(C2=NN(C(=O)c3ccco3)C(c3ccc4nccnc4c3)C2)cc1 (stereo not drawn)	x	x	x	-24%	x	x
CCC(C)NC(=O)c1ccc2nc(-c3cccs3)c(-c3cccs3)nc2c1 (stereo not drawn)	x	x	13µM*	x	10µM*	x
Cc1ccc(C2C(C#N)=C(N)Oc3cc(C)oc(=O)c32)o1 (stereo not drawn)	u	u	18µM*	u	18µM*	u
O=C(Cc1cccs1)NNC(=S)NC(=O)c1ccco1	u	7.9µM*	29µM*	-8%	u	19%
CCOc1ccc(-c2nnc3ccc(SCC(=O)Nc4nc5ccc(C)cc5s4)nn23)cc1	8.2µM*	23%	26µM*	-24%	u	-12%
COc1ccccc1CC(=O)Nc1cccc(C(=O)NC(C)(C)C)c1	x	x	x	-33%	x	x
O=C(Nc1ccc(C(=O)N2CCOCC2)cc1)c1cc(-c2cccnc2)nc2ccc(Cl)cc12	u	-36%	2.1µM*	-11%	1.8µM*	-16%
O=C(c1ccc(F)cc1)N1CCC(CCc2ccc(O)cc2)CC1	x	x	x	2%	x	x
CCN(Cc1cnn(C)c1)C(=O)c1ccc2nc(Cc3ccccc3F)oc2c1	x	x	21µM*	12%	u	x
COc1ccccc1N1CCN(Cc2cc(=O)oc3cc(O)c(Cl)cc23)CC1	x	x	x	-11%	x	x
CCOc1ccc(CNCc2c(C(=O)O)n(Cc3ccccc3F)c3cc(OC)ccc23)cc1	x	x	5.8µM*	-2%	18µM*	x
Oc1ccc(CN2CCCc3ccccc32)c2cccnc12	21%	7.9µM*	4.6µM*	x	3.7µM*	13µM*
SMILES	ELG1 DNA repair	RORg inh	TDP1 cell noCPT	12-LOX inh	DT40 TDP1 CPT	VP16 counter
COc1ccc(CCNC(=O)c2cnc3ccc(C)cn3c2=O)cc1OC	x	x	u	-20%	21µM*	x
CNC(=O)C1CCC(Cn2c(=O)c3sccc3n(CC(=O)Nc3ccc(C)c(C)c3)c2=O)CC1 (stereo not drawn)	x	x	9.2µM*	u	9.2µM*	x
Cc1c(Cl)c(-c2n[nH]c(=S)n2-c2ccccc2)nn1C	18%	-45%	-8%	-25%	4%	u
Cc1ccc(Sc2cc(NCCCO)c([N+](=O)[O-])c3nonc23)cc1	-5%	-13%	2.9µM*	-17%	2.3µM*	-8%
c1ccc(-c2cnc3n2C[C@H](CNCc2cccs2)OC3)cc1	x	x	x	43%[176 µM]	x	x
CCOc1ccccc1NC(=O)c1c2c(nc3ccccc13)C(=O)N(C1CCCCC1)C2	x	x	5.8µM*	-18%	6.5µM*	x
Cc1cc2c(cc1C)-c1nnnn1C(N1CCCCC1)C(=O)N2 (stereo not drawn)	x	x	9.2µM*	8%	15µM*	x
CN(c1ccc(OCC(=O)N2CCN(c3ccc(F)cc3)CC2)cc1)S(=O)(=O)c1cccs1	u	u	26µM*	u	u	-23%
C=C(C)[C@@H]1C2=CC(C(=O)OC)=C(C[C@@H](C(=C)C)[C@H]3O[C@H]3C3=C[C@H]1OC3=O)O2	x	x	1.1µM*	-4%	1.1µM*	x
Cc1ccc(C)c(CN2CCCN(Cc3ccccc3C)S2(=O)=O)c1	x	x	u	-22%	u	x
CC(C)n1nc(OC(C)(C)C(=O)NCCOc2ccccc2)c2cc(CN3CCOCC3)ccc21	x	x	x	10%	x	x
COCCSc1ccccc1C(=O)Nc1ccc2c(c1)OCO2	3%	-14%	-13%	-16%	4%	-5%
Cn1cnc([S+](=O)([O-])NC2CCN(C(=O)N3CC4CC(C3)[C@H]3CCCC(=O)N3C4)CC2)c1 (stereo partly drawn)	x	x	x	45%	x	x
CC(C)(C)NC(=O)CCCSc1nc2ccccc2s1	u	u	u	1%	u	u
CCCNc1c(NC(=O)Nc2cccc(OC)c2)c(=O)oc2ccccc12	x	x	x	-23%	x	x
Cc1ccc(OCCCc2c(C)n[nH]c2C)cc1	u	11µM*	16µM*	6.3µM*	u	u
C=CCn1c(=O)c2c(C)c(C)sc2n2c(Nc3ccccc3)nnc12	u	-3%	23µM*	-2%	23µM*	-2%
O=c1cc(O)n(-c2ccccc2)c(=S)[nH]1	1%	-19%	u	u	21µM*	-2%
Cc1nc2cc(-c3ccccc3)[nH]n2c(=O)c1C	u	u	u	0%	u	-16%
Cc1nc(NCC2CCCO2)c(C#N)c2c1CCCC2 (stereo not drawn)	x	x	x	39%	x	x
COC(=O)c1ccccc1NC(=O)CCCn1nc([N+](=O)[O-])c(Br)c1C	9%	41%	-20%	-11%	15µM*	4%[10 µM]
COc1ccc(NC(=O)c2cc(S(=O)(=O)NCC3COc4ccccc4O3)ccc2F)cc1 (stereo not drawn)	u	41%	u	0%	u	-4%
O=[N+]([O-])c1ccccc1/C=C/C=N/Nc1ccc(Cl)nn1	x	x	x	27%	x	x
CCCn1c(=O)c2c(nc3n2CCCN3Cc2ccccc2)n(C)c1=O	-5%	24%	-15%	-16%	u	1%
CC(C)c1nc(-c2ccccc2)c(-c2ccccc2)[nH]1	-7%	22%	21µM*	0%	u	-16%
